PubChem BioAssay AID624330 (Southern Research Specialized Biocontainment Screening …, 2012)
Screen size: about 340,000 compounds; about 2,100 (0.62%) were called active.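 Rule for the calls: active = first-screen hits whose inhibition reached a set limit at any dose in the follow-up dose series; inconclusive = inhibition above the set first-screen limit but never retested; inactive = the rest.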 A selection follows. Measured potencies and affinities stand elsewhere.

biological target: Rac GTPase-activating protein 1 (Homo sapiens) (UniProt Q9H0H5); assay: blockers of MgcRacGAP-driven Rac1 GTP hydrolysis – biochemical, ADP Hunter fluorescence, primary and confirmatory, confirmation (AID 624330); conditions: MgcRacGAP-stimulated Rac1 GTP hydrolysis, at 30 µM, stronger effect = higher value, GST-tagged Rac1 F28L mutant substrate;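 note: fluorescence reports GDP produced by GAP-driven GTP hydrolysis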
Sequence (Q9H0H5 whole entry, looked up): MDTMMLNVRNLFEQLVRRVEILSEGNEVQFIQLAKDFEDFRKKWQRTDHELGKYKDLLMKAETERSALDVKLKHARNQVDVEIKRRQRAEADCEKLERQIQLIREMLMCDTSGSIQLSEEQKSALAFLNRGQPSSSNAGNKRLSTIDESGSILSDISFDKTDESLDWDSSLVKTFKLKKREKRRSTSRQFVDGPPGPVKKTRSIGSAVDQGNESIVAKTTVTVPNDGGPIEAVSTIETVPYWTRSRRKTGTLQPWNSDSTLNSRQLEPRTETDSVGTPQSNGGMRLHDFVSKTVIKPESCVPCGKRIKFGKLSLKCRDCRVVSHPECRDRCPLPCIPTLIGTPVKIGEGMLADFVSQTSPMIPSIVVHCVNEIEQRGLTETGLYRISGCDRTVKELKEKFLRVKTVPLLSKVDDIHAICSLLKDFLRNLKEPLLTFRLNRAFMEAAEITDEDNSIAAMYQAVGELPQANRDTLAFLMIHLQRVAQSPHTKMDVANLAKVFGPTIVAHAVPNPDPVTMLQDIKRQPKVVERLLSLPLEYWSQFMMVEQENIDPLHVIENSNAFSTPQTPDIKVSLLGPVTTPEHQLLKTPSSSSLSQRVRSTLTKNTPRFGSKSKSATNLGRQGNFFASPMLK

inhibition, inactive:
O=C(COC(=O)CNC(=O)c1ccccc1F)Nc1ccc2c(c1)OCO2 4.84%, COC(=O)c1cc(Nc2cc(C)c3ccc(O)cc3n2)cc(C(=O)OC)c1 11.8%, COc1nc(-c2ccccc2)nc(C)c1CC(=O)O 9.59%, Cc1ccc(S(=O)(=O)/N=C(/c2ccc(F)cc2)N(C)C)cc1 8.12%, COCCN(Cc1nc(C2(c3ccc(C)cc3)CCCC2)no1)C(C)C -3.53%, CCOc1ccc(N2C(=O)Nc3ccc(Br)cc3C2(O)C(=O)NCCCN(C)C)cc1 (configuration not stated) 8.07%, COC(=O)C(CC(=O)c1ccc(C)cc1)n1cccn1 (configuration not stated) 11.3%, CCOC(=O)c1cnc2ccccc2c1Nc1cccc(C(=O)O)c1 -0.21%, CCSc1nnc(NC(=O)[C@H](C)NC(=O)c2ccccc2Cl)s1 9.72%, CCC(=O)Nc1ccc(C(=O)c2ccccc2)cc1 10.1%, CCC(=O)Nc1ccc(NC(=S)Nc2ccccc2)cc1 8.45%, CC(C)C1N=C2c3ccccc3N=C(SCC#N)N2C1=O (configuration not stated) 10.5%, CC(C)C1N=C2c3ccccc3N=C(SCC(=O)NCCc3ccc(S(N)(=O)=O)cc3)N2C1=O (configuration not stated) 1.59%, COc1ccc(Cl)cc1NC(=O)C1Cc2cc(S(=O)(=O)N3CCCC3)ccc2N1C(C)=O (configuration not stated) 2.38%, COc1ccc(CCNC(=O)COC(=O)CCC(=O)c2cccs2)cc1OC 3.28%, COc1cccc(S(=O)(=O)NCc2ccc(C(=O)NCc3ccco3)cc2)c1 13.6%, Cc1ccc(Cl)cc1NC(=S)N1CCC(c2ccccc2)C1 (configuration not stated) 7.04%, COc1ccc(OC)c(CN2CCN(c3ccccc3OC)CC2)c1 19.8%, COc1ccccc1N1CCN(Cc2ccc(OC)c(OC)c2OC)CC1 28.2%, COc1ccc(CN2CCC(n3nccc3NC(=O)C3CC3)CC2)c(OC)c1OC 8.32%, COc1ccc(OC)c(CN2CCSCC2)c1 36.4%, COc1ccc(OC)c(CN2CCN(Cc3cc(OC)c(OC)c(OC)c3)CC2)c1 -7.74%, COc1ccc(CN2CCN(c3ccc(F)cc3)CC2)c(OC)c1OC 8.37%, COc1ccc2oc(=O)cc(CN3CCN(Cc4ccc(OC)c(OC)c4OC)CC3)c2c1 11.2%, COc1ccc(CN2CCC(N3CC(C)OC(C)C3)CC2)c(OC)c1 (configuration not stated) 29.1%, O=C(c1ccccc1F)N1CCN(c2ccc([N+](=O)[O-])c(NCC3CCCO3)c2)CC1 (configuration not stated) 11.1%, COc1ccc(CCNC(=O)C2CCCN2C(=O)Nc2ccc(F)cc2)cc1OC (configuration not stated) 7.58%, O=C(CSc1nnc(NC(=O)C2CC(=O)N(c3ccccc3)C2)s1)NCC1CCCO1 (configuration not stated) 8.28%, CN(Cc1ccccc1)c1ncc(C=O)s1 11.2%, CCCCC(=O)Nc1ccccc1CC 7.96%, C=CCN1C(=O)CS/C1=N\N=C\c1cccc([N+](=O)[O-])c1 5.94%, CCCCNS(=O)(=O)c1ccc2nc(SCC(=O)Nc3ccccc3Cl)[nH]c2c1 9.77%, CCOc1ccc(NC(=S)N2CCN(C/C=C/c3ccccc3)CC2)cc1 6.87%, Cn1c(=O)n(C)c2cc(NC(=O)CSc3ccccc3)ccc21 6.1%, Clc1ccc(OCCCCCN2CCOCC2)cc1 -5.93%, CSc1ccc(CN2CCC(N3CCC(C(=O)NC4CC4)CC3)CC2)cc1 -3.51%, COc1ccc(CN2CCN(C(=O)c3ccccc3F)CC2)c(OC)c1OC -1.41%, CSc1ccc(CN2CCC(Cc3ccccc3)CC2)cc1 15%, CCOC(=O)Cc1csc(NC(=O)c2c(C)noc2C)n1 7.91%, CCC1=C2CC[C@H]3C(=O)N(C)C(=O)[C@H]3[C@H]2[C@@]2(Cc3ccccc3)C(=NCCOC)OC(=O)N2C1=O 10.6%, C/C(=N\NC(=O)c1nnn(-c2nonc2N)c1CN1CCCCCC1)c1ccc(Br)cc1 -3.03%, CC(Oc1ccc(F)cc1)C(=O)N(Cc1ccccc1)c1c(N)n(Cc2ccccc2)c(=O)[nH]c1=O (configuration not stated) 3.15%, CCOC(=O)Nc1ccc(Oc2ccccc2)cc1 1.24%, CCOC(=O)Nc1ccc(C(N)=O)cc1 10%, Cc1ccccc1NC(=O)COc1coc(CN2CCN(Cc3ccccc3)CC2)cc1=O 3.8%, N#Cc1ccc(-c2ccccc2)nc1Sc1ccc(F)cc1 3.11%, Cc1c(/C=N\NC(=O)C2(C)CC2(Cl)Cl)cnn1C (configuration not stated) 2.13%, CC(=O)Oc1ccc(/C=C2/C(=O)N(c3ccccc3)N=C2C)cc1 25%, CCOc1cc(/C=C2/C(=O)N(c3ccccc3)N=C2C)ccc1OC(=O)c1cccs1 15.2%, COc1ccc(C(=O)c2coc3ccc(O)c(CN4CCCC4)c23)cc1 8.22%, CN1C2CCC1/C(=C\c1ccccc1F)C(=O)/C2=C/c1ccccc1F 7.33%, CN1C2CCC1/C(=C\c1ccccc1)C(=O)/C2=C\c1ccccc1 12.8%, Cc1ccc(S(=O)(=O)N2CCCCC2)cc1NC(=O)c1c(-c2ccccc2)noc1C 0.74%, O=C(COC(=O)C1CCCCC1)Nc1ccc(S(=O)(=O)N2CCOCC2)cc1 -2.69%, CCCC(c1nnnn1CCOC)N(Cc1cc2cc(C)c(C)cc2[nH]c1=O)CC1CCCO1 (configuration not stated) 1.47%, COc1ccc(CN2CCSCC2)c(OC)c1C 28.9%, COc1cc(Br)c(CN2CCCN(C)CC2)cc1OC 5.08%, COc1ccc(CN2CCCCCC2)c(C)c1C 11.4%, COc1cc(OC)c(CN2CCCCCCC2)cc1Br 14.3%, CC(=O)N1CCSc2ccc(S(=O)(=O)Nc3ccc(C)cc3)cc21 8.81%, CC(C(=O)Nc1ccccc1-c1ccccc1)N1CCCCC1 (configuration not stated) 0.68%, CN1CCN(C(=O)CCC(=O)c2ccc(F)cc2)CC1 7.21%, COc1ccc(CN2C(=O)c3ccccc3C2=O)cc1 -0.09%, COc1ccc(NC(=O)c2ccc3c(c2)C(=O)N(Cc2cccnc2)C3=O)cc1 9.43%, CC1S/C(=N/N=C/c2cccs2)NC1=O (configuration not stated) -9.62%, Nc1cc([N+](=O)[O-])ccc1Nc1ccccc1 15.2%, O=[N+]([O-])c1ccccc1Nc1ccccc1 5.61%, Nc1ccc(Nc2ccc([N+](=O)[O-])cc2[N+](=O)[O-])cc1 25.4%, O=[N+]([O-])c1ccccc1Nc1ccccc1[N+](=O)[O-] -9.22%, CCCCOc1ccccc1N1CCN(CCCN2C(=O)C3CCCN3C2=O)CC1 (configuration not stated) 9.54%, Cc1c2cnn(CC(=O)NCCCN3CCCCC3C)c(=O)c2c(C)n1Cc1ccccc1 (configuration not stated) 8.86%, Clc1ccc2c(c1)Nc1ccccc1CC2 9.56%, O=C1CCc2ccccc2N1 3.09%, CCn1c(COc2ccc(=O)n(-c3ccccc3)n2)nnc1SC 7.04%, CCCCC(=O)OCC(=O)C1(O)Cc2c(O)c3c(c(O)c2C(OC2CC(NC(=O)C(F)(F)F)C(O)C(C)O2)C1)C(=O)c1c(OC)cccc1C3=O (configuration not stated) 6.09%, COc1cccc2c1C(=O)c1c(O)c3c(c(O)c1C2=O)CC(O)(C(=O)CO)CC3OC1CC(N(C)C)C(O)C(C)O1 (configuration not stated) 20.6%, COc1cccc2c1C(=O)c1c(O)c3c(c(O)c1C2=O)C[C@](O)(C(C)=O)C[C@H]3O[C@@H]1C[C@@H](N)[C@@H](O)[C@@H](C)O1 21.3%, COc1cccc2c1C(=O)c1c(O)c3c(c(O)c1C2=O)CC(O)(C(C)=O)CC3OC1CC(N(C)C)C(O)C(C)O1 (configuration not stated) 16.8%, C/C(=N\NC(=O)c1ccc(Cl)c(Cl)c1)c1cccc(NC(=O)C(C)C)c1 10%, COc1cccc2c1C(=O)c1c(O)c3c(c(O)c1C2=O)CC(O)(C(C)=O)CC3OC1CC(O)C(O)C(C)O1 (configuration not stated) 11.6%, CCCn1c2c(c(O)c(C(=O)NCc3ccccc3)c1=O)CCCC2 0.77%, COCCCN(C(=O)CSCC(=O)Nc1ccc(C)cc1)c1c(N)n(Cc2ccccc2)c(=O)[nH]c1=O 8.76%, COc1cc(NC(=O)CN2C(=O)NC(CC(C)C)C2=O)cc(OC)c1OC (configuration not stated) 6.04%, CC1(C)C(=O)Nc2ccccc2N1C(=O)CN1C(=O)NC(CCc2ccccc2)C1=O (configuration not stated) 2.92%, Cc1cc(C)cc(NC(=O)COC(=O)CCCNC(=O)c2ccc(Cl)cc2)c1 3.85%, COc1ccc(CCNC(=O)c2ccc(N3CCCC3=O)cc2)cc1OC 12.5%, COc1ccc(-c2nnn(CC(=O)N(CC(=O)NCCC(C)C)c3ccccc3)n2)cc1OC 1.41%, COc1ccc(-c2[nH]ncc2-c2ccc(Cl)cc2)c(O)c1 11.8%, Oc1ccc(-c2[nH]ncc2-c2ccc(Br)cc2)c(O)c1 26.8%, CC(C)(C)c1ccc(C(=O)N/C(=C\c2ccco2)C(=O)Nc2ccccc2C(=O)O)cc1 7.9%, C[C@H](NC(=O)C1CCN(S(=O)(=O)c2ccccc2)CC1)C(=O)NC1CC1 4.17%, O=C(NCc1ccc2c(c1)OCO2)c1cc(-c2ccccc2)c(N2CCOCC2)s1 11.5%
